Experimental data as given in ChEMBL document CHEMBL3988442, “University of Dundee, Small-Polar-MMV Screening Library” (2021).

How the values were obtained:
[1] = target: T1, Aspartate--tRNA(Asp/Asn) ligase (Mycobacterium tuberculosis (strain ATCC 25618 / H37Rv)) (UniProt P9WFW3); experiment: Assay for Asp RNA synthetase-1 from Mycobacterium tuberculosis; type: functional; set-up: scale not given: direction of the effect not stated beside the values; conditions: 30 µM; also: in the data most compounds retested in dose-response had high values
T1 sequence (whole entry): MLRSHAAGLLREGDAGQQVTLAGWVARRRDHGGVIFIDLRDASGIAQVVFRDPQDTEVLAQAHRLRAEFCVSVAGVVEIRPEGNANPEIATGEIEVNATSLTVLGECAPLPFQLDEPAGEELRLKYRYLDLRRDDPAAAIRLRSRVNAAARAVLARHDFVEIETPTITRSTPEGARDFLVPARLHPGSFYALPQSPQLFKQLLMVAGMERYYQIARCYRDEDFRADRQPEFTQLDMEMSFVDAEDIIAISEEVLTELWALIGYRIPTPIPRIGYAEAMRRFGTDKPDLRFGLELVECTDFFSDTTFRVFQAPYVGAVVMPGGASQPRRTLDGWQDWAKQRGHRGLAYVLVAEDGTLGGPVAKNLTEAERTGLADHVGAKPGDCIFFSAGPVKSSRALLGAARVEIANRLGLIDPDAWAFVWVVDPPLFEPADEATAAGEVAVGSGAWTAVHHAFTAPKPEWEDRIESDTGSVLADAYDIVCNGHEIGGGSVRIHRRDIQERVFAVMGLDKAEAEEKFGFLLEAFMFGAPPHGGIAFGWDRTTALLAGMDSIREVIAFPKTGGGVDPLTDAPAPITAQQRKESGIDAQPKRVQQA

[2] = target: Shiga toxin 2 (Escherichia coli O157:H7) (UniProt P09385+P09386); experiment: E. coli 0.157:H7 Shiga Toxin SOP - stx2 screening assay; type: functional; set-up: scale not given: direction of the effect not stated beside the values; conditions: 30 µM

| Structure (SMILES) | Percent Effect [1] | Percent Effect [2] |
| --- | --- | --- |
| Cc1ccc(Nc2nccc(C3CCCN(CC(=O)N(C)C)C3)n2)nc1 (centres undefined) | -2.93% | -28.3% |
| O=C(NCCn1ccnc1)N1CCCC1c1ccsc1 (centres undefined) | -7.57% | -9.24% |
| CSc1ncccc1C(=O)NCc1ccc(CS(=O)(=O)NC(C)C)cc1 | 4% | 6.55% |
| CC(c1nc(C2CC2)no1)N1CCN(Cc2ccccc2F)CC1 (centres undefined) | -7.52% | 8.03% |
| O=C(NCc1nncn1-c1ccccc1)C1CC(=O)N(CC2CC2)C1 (centres undefined) | -2.56% | 23.5% |
| O=C(c1ccco1)N1CCCC(c2cc(C(F)F)n3ncnc3n2)C1 (centres undefined) | -0.849% | -7.72% |
| Cn1cc2c(n1)C(CNC(=O)Cc1ccsc1)OCC2 (centres undefined) | -0.539% | -23.6% |
| COc1cccc2cc(CNC(=O)N3CCCC(O)C3)oc12 (centres undefined) | -4.17% | -15.3% |
| CCc1nc(CN2CCCN(C(=O)C(C)n3ccnc3)CC2)cs1 (centres undefined) | -1.76% | 8.27% |
| Cc1nc(CN2CCCC2c2nc(C(C)C)no2)cs1 (centres undefined) | -4.9% | 12.9% |
| Cc1nc(-c2ccsc2)ccc1C(=O)NCCN1CCOCC1 | -2.94% | -4.33% |
| Cc1cccc(C)c1OCCC(=O)N1CCC(c2nncn2C)CC1 | -2.43% | -9.22% |
| CN(CC(N)=O)S(=O)(=O)c1ccc(F)cc1Cl | -2.44% | -10.3% |
| O=C(c1ccc(OCC2CC2)nc1)N1CCCC(n2ccnc2)C1 (centres undefined) | -9.61% | -43.4% |
| OC(CN1CCC(c2ccn[nH]2)CC1)c1cccc(F)c1 (centres undefined) | -4.71% | -2.5% |
| COc1ccnc(N2CCN(C(=O)CCc3nccs3)CC2)n1 | -1.19% | -2.92% |
| O=C(Nc1ccc(F)cc1F)Nc1c[nH]c(=O)[nH]c1=O | 1.82% | -4.74% |
| CCOC(=O)N1CCN(C(=O)c2ccc3ccn(C)c3c2)CC1 | -0.585% | 1.39% |
| O=C(c1cc(C2CC2)[nH]n1)N1CCCC(n2cncn2)C1 (centres undefined) | -3.08% | 12.1% |
| CSc1ccc(CNC(c2ccccc2)c2nccn2C)cc1 (centres undefined) | 3.61% | -1.22% |
| CC(=O)NCC(=O)N1CCn2cc(CN3CCN(C)CC3)nc2C1 | 1.6% | -27.6% |
| NC(=O)COc1ccc(CNCc2ccc(F)c(F)c2)cc1 | -1.73% | -31.1% |
| CCO[C@@H]1CC[C@H]2[C@H]1OCCN2C(=O)C1CCOCC1 | -5.84% | 8.02% |
| Cn1ncc2c(=O)[nH]c(CN3CCCC3Cc3ccccc3)nc21 (centres undefined) | 2.98% | 35.6% |

| Structure (SMILES) | Percent Effect [1] | Percent Effect [2] |
| --- | --- | --- |
| CCn1cc(NC(=O)NCC(O)c2ccccc2)cn1 (centres undefined) | -0.4% | -5.7% |
| CC1CN(CC(=O)Nc2nncs2)CCN1Cc1nccn1C (centres undefined) | 4.22% | 12.1% |
| COc1cccc(-n2c(C)cc(C(=O)NS(C)(=O)=O)c2C)c1 | -1.31% | 4.7% |
| Cc1nc(CN2CCCC(NCc3ccsc3)C2)no1 (centres undefined) | 3.1% | -14.2% |
| CCC(=O)Nc1ccc2c(c1)CN(C(=O)c1ccco1)CC2 | -3.28% | -43.9% |
| Cc1noc(C(C)N2CCN(CCC(=O)N3CCCCC3)CC2)n1 (centres undefined) | -2.64% | 7.71% |
| Cc1ccc(CNCc2nnc3n2CC(C(F)(F)F)CC3)cc1 (centres undefined) | -6.08% | -16% |
| CCc1ccc(C(=O)N2CCCC(n3cncn3)C2)o1 (centres undefined) | 1.95% | -18.7% |
| O=C(NCCn1nc2ccccn2c1=O)c1cccc2[nH]ncc12 | -0.633% | -25.7% |
| CCc1nccn1-c1cncc(C2CCCN2Cc2cccnc2)n1 (centres undefined) | 5.87% | -37.2% |
| CN(CCN1CCCCC1)C(=O)c1cc(CN2CCOCC2)on1 | 5.72% | -1.02% |
| Cc1nccc(-c2cccc(NCC(=O)N3CCNC3=O)c2)n1 | 2.42% | 8.66% |
| Cc1cc(C2CCCN(C(=O)c3c(C)nn4cccnc34)C2)n[nH]1 (centres undefined) | -6.19% | 7.06% |
| CC(=O)c1cc(CC(=O)NCc2ccc(CN(C)C)cc2)cs1 | 1.66% | -38.2% |
| Fc1ccc(CNCC2OCCc3cn(CC4CC4)nc32)cc1 (centres undefined) | -2.61% | -6.8% |
| CNC(=O)N1CC[C@H]2N(C)CC[C@@]2(C(=O)Nc2ccccc2)CC1 | -8.12% | 15.9% |
| CNC(=O)[C@H]1C[C@@H]2CN(C(=O)c3cscn3)C[C@@H]2N1S(C)(=O)=O | 2.65% | -4.53% |
| CCn1ccnc1CN1CCN(CCC(=O)NC(C)(C)C)CC1C (centres undefined) | -4.35% | 15.4% |
| COCCN1C(=O)CCC12CCN(C(=O)NC(C)C)CC2 | -3.16% | 6% |
| CCC1CN(Cc2ccccc2)CCN1Cc1nnc(C2CCC2)o1 (centres undefined) | -4.92% | -9.86% |
| O=C(c1ccc2c(c1)OCO2)N1CCN(c2cnccn2)CC1 | -4.12% | -14.6% |
| CN1CCN(c2ncnc3c2c(C(=O)NC2CC2)c2ccccn23)CC1 | 5.32% | -14.4% |
| CNc1cc2c(nn1)CCN(C(=O)c1cc(F)cc(F)c1)C2 | -0.49% | 12.4% |
